From PubChem BioAssay (NCATS)
The source made the active and inactive calls. Calls come from the whole dose curve; as a rule, active = well fitted inhibition curve with a large enough effect; inconclusive = small, poorly fitted or top-dose-only effect; inactive = no such curve, though single readings can be large or run the other way.

test: qHTS assay for measurement of the activity of small molecule inhibitors on Zika virus induced Caspase-3 activity in human astrocytoma cells (AID 1224859); conditions: SNB-19 ZIKV-induced caspase-3/7, luminescence, 6 h; series mostly up to 45.7 µM
In short: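 Readout is luminescence from Caspase-Glo 3/7 added after a 6 h ZIKV infection (2 FFU/cell) of compound-pretreated (1 h) SNB-19 cells; data expressed as % inhibition versus uninfected and infected wells.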

Row | Compound | outcome
1 | COc1cc(CC(C)N)c(OC)cc1I (centres undefined) | inactive
2 | O=[N+]([O-])/C=C/c1ccc2c(c1)OCO2 | inactive
3 | CC(C)[C@@]1(NC(=O)[C@@H]2C[C@@H]3c4cccc5[nH]cc(c45)C[C@H]3N(C)C2)O[C@@]2(O)[C@@H]3CCCN3C(=O)[C@H](Cc3ccccc3)N2C1=O | inactive
4 | NCC(CP(=O)(O)O)c1ccc(Cl)cc1 (centres undefined) | inactive
5 | CCN1C[C@@]2(COC)C3[C@@H](OC)C4[C@@H]1C3([C@@H]1C[C@]3(O)[C@H](OC(=O)c5ccccc5)[C@@H]1[C@]4(OC(C)=O)[C@@H](O)[C@@H]3OC)[C@H](OC)C[C@H]2O | inactive
6 | CN1CCC(c2c[nH]c3ccc(O)cc23)CC1 | inactive
7 | CN(N=O)c1cc(O)ccc1O | inactive
8 | C[CH2][Hg][S]c1ccccc1C(=O)O | inactive
9 | CCCC[N+]1(C)C2CC(OC(=O)[C@H](CO)c3ccccc3)CC1C1OC12 (some centres undefined) | inactive
10 | NNC(=O)c1ccc(O)cc1 | inactive
11 | N[C@@]1(C(=O)O)CC[C@@H](C(=O)O)C1 | inactive
12 | CN1CC[C@@]2(C)c3cc(O)ccc3N(C)C12 (some centres undefined) | inactive
13 | NC(C(=O)O)c1cc(=O)[nH]o1 (centres undefined) | inactive
14 | NCCc1c[nH]c2ccc(C(N)=O)cc12 | inactive
15 | N#C/C(=C/c1ccc(O)c(O)c1)C(N)=S | inactive
16 | C[C@@H]1O[C@H](C[N+](C)(C)C)CS1 | inactive
17 | C[C@H](N)CN1CCc2ccc(Br)cc21 | inactive
18 | C[N+](C)(C)CCOC(=O)CBr | inactive
19 | CC(=O)OCC1=C(C(=O)O)N2C(=O)[C@@H](NC(=O)CCC[C@@H](N)C(=O)O)[C@H]2SC1 | inactive
